Screening data deposited in PubChem BioAssay by National Center for Advancing Translational Sciences (NCATS).
Compounds with a hit are over-represented: about 0.53% of the library has one in this group of screens.
PGK inhibitor: inhibitors of T. brucei phosphoglycerate kinase | AID 602233 | P07378 | PGK/GAPDH coupled, Kinase-Glo luminescence, 60 min | Potency, µM (titrated, usually from 57.5 µM), for inactives: at the highest dose activity change, negative = inhibition, actives largely listed as inhibitors | hit rate 0.043% among 380,000; also: potency is read from the fitted curve at half-maximal effect; nearly all actives have a fitted effect of over 60% in size
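Recombinant glycosomal PGK reaction used 1,3-bisphosphoglycerate generated in-well by GAPDH (100nM final) in 100mM TEA pH 7.6, 5mM MgCl2, 0.01% Tween-20. After 60 minutes at room temperature, ATP was read by Kinase-Glo Plus luminescence end-point.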
GLS inhibitor: blocks human kidney-isoform glutaminase activity. hit rate 0.21% among 410,000. GLS enzymatic activity, qHTS titration. O94925. Potency, µM (titrated, usually from 45.5 µM), inactives show at the highest dose activity change, negative = inhibition, hits mostly inhibitors; also: potency is read from the fitted curve at half-maximal effect
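Read-out is an Amplex red fluorescence increase coupled through glutamate oxidase and HRP, measured before and after 30 min room-temperature incubation. hKGA is in 45 mM KH2PO4 (pH 8.2) with 0.02% Tween-20; glutamine added as 1mM solution.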
USP1 inh: inhibitors of human USP1/UAF1 deubiquitinase; O94782; recombinant USP1/UAF1, Ub-Rhodamine cleavage fluorescence; Potency, µM (series often up to 57.1 µM), for inactives: at the highest dose activity change, negative = inhibition, usual class: inhibitors; hit rate 0.23% among 390,000; AID 743255; also: potency is read from the fitted curve at half-maximal effect; nearly all actives have a fitted effect of over 60% in size
Target sequence (O94782 whole entry, looked up): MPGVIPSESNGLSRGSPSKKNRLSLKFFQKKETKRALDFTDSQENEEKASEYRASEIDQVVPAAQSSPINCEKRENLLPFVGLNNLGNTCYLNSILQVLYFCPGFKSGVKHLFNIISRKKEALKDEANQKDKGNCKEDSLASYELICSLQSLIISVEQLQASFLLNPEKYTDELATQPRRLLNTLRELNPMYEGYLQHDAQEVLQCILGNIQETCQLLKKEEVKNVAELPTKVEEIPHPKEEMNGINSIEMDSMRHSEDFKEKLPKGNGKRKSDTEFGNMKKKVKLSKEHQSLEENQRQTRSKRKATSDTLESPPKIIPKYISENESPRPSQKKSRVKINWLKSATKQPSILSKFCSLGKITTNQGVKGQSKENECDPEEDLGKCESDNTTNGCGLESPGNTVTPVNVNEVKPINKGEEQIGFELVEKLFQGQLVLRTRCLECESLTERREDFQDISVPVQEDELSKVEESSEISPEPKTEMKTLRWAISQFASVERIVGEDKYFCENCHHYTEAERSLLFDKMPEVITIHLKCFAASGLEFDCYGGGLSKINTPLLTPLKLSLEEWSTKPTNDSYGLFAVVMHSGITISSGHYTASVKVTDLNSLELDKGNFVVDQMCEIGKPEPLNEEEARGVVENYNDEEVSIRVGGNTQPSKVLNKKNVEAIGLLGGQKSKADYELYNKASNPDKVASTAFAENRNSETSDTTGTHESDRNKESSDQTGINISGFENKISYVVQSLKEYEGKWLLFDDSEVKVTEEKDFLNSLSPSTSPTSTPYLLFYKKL
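High-throughput fluorogenic screen: 1nM USP1/UAF1 complex, Ub-Rho substrate 150nM final, 50mM HEPES pH 7.8 with 0.5mM EDTA, 0.1 mg/ml BSA, 1mM TCEP and 0.01% Tween-20.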
PI4K2A inh: inhibitors of human PI4K2A; Q9BTU6; purified PI4K2A, ADP-Glo luminescence, 1 h; stronger effect = lower value; activity change, negative = inhibition, % at 76.9 µM; hit rate 0.13% among 420,000; in the data active = activity change below about -50%; inconclusive = mostly about -30% to -49%;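 also: -100% = wells without enzyme as full effect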
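PI4K2A activity was measured by ADP-Glo luminescence: enzyme (4 ug/mL stock) and phosphatidylinositol (1.2 mM stock) in Tris pH 7.5/MgCl2/EGTA/Triton X-100 buffer were reacted with ATP (300 microM stock) for one hour at ambient temperature.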
The depositor's hits bear a star; i = inactive; ? = inconclusive; · = no result given; + = active, no number; ! = not confirmed by another sample; [ ] = remark or other dose. Unless noted, calls follow the shape of the dose curve; as a rule, active = well fitted curve in the direction sought with a large enough effect; inconclusive = small, poorly fitted or top-dose-only effect, or another doubt; inactive = no such curve, though single readings can be large; an effect the other way counts as inactive or inconclusive. Unless noted, % is scaled to controls: 0 for no effect and ±100 for the full control effect.

SMILES	PGK inhibitor	GLS inhibitor	USP1 inh	PI4K2A inh
NS(=O)(=O)c1cc2c(cc1Cl)CN(C1CCCCC1)C2=O	·	·	·	0.8
CC1(C)S[C@@H]2[C@H](NC(=O)[C@H](N)c3ccccc3)C(=O)N2[C@H]1C(=O)O	-10.5%	10µM*	?	-8.7
CCN(CC)c1ccc2c(-c3ccc(S(=O)(=O)O)cc3S(=O)(=O)[O-])c3ccc(=[N+](CC)CC)cc-3oc2c1	?	?	31.6µM*	?
CCN1CCN(Cc2ccc(NC(=O)c3ccc(C)c(NC(=O)N4CCNC4=O)c3)cc2C(F)(F)F)CC1	25.1µM*!	4.8%	-30.8%	-16.5
CC(C)CC(NC(=O)CNC(=O)C(Cc1ccc(O)cc1)NC(=O)C(CO)NC(=O)C(Cc1c[nH]c2ccccc12)NC(=O)C(Cc1cnc[nH]1)NC(=O)C1CCC(=O)N1)C(=O)NC(CCCN=C(N)N)C(=O)N1CCCC1C(=O)NCC(N)=O (stereo unspecified)	·	35.4%	·	·
COc1cc(C2(c3ccc(O)c(OC)c3)C(=O)Nc3c(C)cc(Br)cc32)ccc1O	-0.8%	2.51µM*	-9.9%	0.2
Cc1onc(-c2ccccc2Cl)c1C(=O)N[C@H]1C(=O)N2[C@H]1SC(C)(C)[C@H]2C(=O)O	·	-21.5%[20 µM]	·	·
CCOc1cc2c(C#N)c(N3CCCC3)nc(N)c2c(N)n1	-7.9%	-0.8%	-26.1%	4.5
O=C(Nc1cccc(O)c1)C(=O)Nc1ccccn1	?	-5.9%	-10.6%	-64.2*
COc1ccc(OC)c(/C=c2\sc3nc(-c4cccs4)nn3c2=O)c1	-4.9%	4.4%	31.6µM*	116.0
NC(=O)c1c(NC(=O)c2ccccc2)sc2c1CCN(Cc1ccccc1)C2	2.9%	12.5%	8.91µM*	-4.1
CSc1nc(N)c2ncn([C@@H]3O[C@H](COP(=O)(O)OP(=O)(O)O)C(O)[C@H]3O)c2n1 (stereo partly specified)	·	·	·	0.2
Cc1ccc(N2C(=O)c3cccc4c(N5CCN(C)CC5)ccc(c34)C2=O)c2cccnc12	·	7.7%	28.2µM*	2.1
O=C(Nc1nc(-c2ccco2)c(-c2ccco2)s1)C1CC(=O)N(c2ccc3c(c2)OCCO3)C1 (stereo unspecified)	-15.9%	-10.5%	-25.5%	-56.0*
CN(C)CCN(Cc1ccsc1)c1ccccn1	·	·	·	-0.2
CC1(C)N([O-])c2cc([N+](=O)[O-])ccc2[N+]1=O	-9.0%	-24.0%	25.1µM*	?
CO/N=C(\C(=O)N[C@@H]1C(=O)N2C(C(=O)O)=C(CSc3nc(=O)c(O)nn3C)CS[C@H]12)c1csc(N)n1	·	·	·	-7.7
C[C@@H](O[C@H]1OCCN(Cc2n[nH]c(=O)[nH]2)[C@H]1c1ccc(F)cc1)c1cc(C(F)(F)F)cc(C(F)(F)F)c1	·	·	·	-3.9
CCC(C)C1NC(=O)C(Cc2ccc(O)cc2)NC(=O)C(N)CSSCC(C(=O)N2CCCC2C(=O)NC(CC(C)C)C(=O)NCC(N)=O)NC(=O)C(CC(N)=O)NC(=O)C(CCC(N)=O)NC1=O (stereo unspecified)	·	10.6%	·	·
O=C1C(=O)c2ncccc2-c2cccnc21	·	-1.1%	·	·
CC(=O)C(=Cc1cccc(C#N)c1)C(=O)c1ccccc1	·	11.2µM*	·	7.7
O=C(O)c1ccc(-c2ccc(/C=C3\NC(=O)N(Cc4ccc(Cl)cc4)C3=O)o2)cc1Cl	25.1µM*	0.0%	?	-15.1
c1ccc(-c2nnnn2-c2ccccc2)cc1	-5.4%	-5.2%	-19.7%	4.2
CCN(CC)C(=O)CC[C@@H]1CC[C@]2(CCCN(S(C)(=O)=O)C2)O1	·	·	·	1.6
C/C(=N\O)c1ccc(OCC(=O)N2CCCCC2)cc1	·	13.3%	·	1.1
SMILES	PGK inhibitor	GLS inhibitor	USP1 inh	PI4K2A inh
COC(=O)C1CN(Cc2ccc(F)cc2)CCS(=O)(=O)N1Cc1cn(Cc2ccc(C)cc2)nn1 (stereo unspecified)	·	·	·	-14.6
OC[C@H]1O[C@@H](n2cnc3c2NC=NC[C@H]3O)C[C@@H]1O	·	0.7%	·	·
Cc1onc(-c2c(F)cccc2Cl)c1C(=O)N[C@@H]1C(=O)N2[C@H]1SC(C)(C)[C@H]2C(=O)O	·	3.55µM*	·	·
CCOc1ccc(/C=C/c2nc3ccccc3n2S(=O)(=O)c2cccc(Cl)c2)cc1	-13.7%	4.1%	-2.9%	-70.1*
NC(=O)c1c(NC(=O)c2c(F)cccc2F)sc2c1CCN(Cc1ccccc1)C2	-4.6%	-2.0%	?	-4.9
CC(=O)C(=Cc1ccc(Cl)cc1)C(=O)c1ccccc1	·	-28.4%	·	16.9
O=C1C=C(O)c2cccc(O)c2C1=O	-8.8%	-3.1%	31.6µM*	-27.0
CSc1nc(NCCN(C)C)c2sc3nc(-c4ccco4)c4c(c3c2n1)CCC4	-7.9%	-18.6%	-23.7%	-4.0
CN(C)Cc1cc(C(C)(C)C)cc(C(C)(C)C)c1O	3.3%	-2.3%	-1.7%	5.2
Nc1nc2ccccc2n1Cc1ccc(F)cc1	·	·	·	0.8
CCCCC(=O)Nc1ccc(C2C(=O)c3ccccc3C2=O)cc1	-8.4%	17.8µM*	-9.1%	-2.5
O=C1NC(=O)C2(N1)C(=O)c1cccc3cccc2c13 (stereo unspecified)	-9.4%	-0.2%	35.5µM*	-14.8
O=C(Nc1ccc(C(=O)O)cc1)/C(=C\C=C\c1ccccc1)NC(=O)c1ccc(Br)cc1	-8.6%	0.3%	+	1.3
Cc1[nH]c(=O)[nH]c(=S)c1C(=O)Nc1ccc(Cl)c(Cl)c1	-6.7%	1.78µM*	-20.2%	1.2
COc1ccc(C(=O)C=Cc2ccc(OCc3ccccc3)c(OC)c2)cc1OC	-7.9%	3.6%	-2.3%	2.4
CC/C=C(/C(=O)N[C@@H]1C(=O)N2C(C(=O)OCOC(=O)C(C)(C)C)=C(COC(N)=O)CS[C@H]12)c1csc(N)n1	·	-16.3%	·	·
COc1ccc(CNc2oc(/C=C/c3cc(OC)c(OC)c(OC)c3)nc2C#N)cc1	6.7%	6.7%	?	1.1
Cc1nnc(NC(=O)C2CC(=O)N(c3ccc4c(c3)OCCO4)C2)s1 (stereo unspecified)	-3.1%	0.5%	-4.3%	-3.5
COc1ccc(C(=O)Nc2c(O)ccc3ccccc23)cc1OC	-5.4%	-28.8%	-15.3%	-0.2
O=C(CCc1ccccc1)N[C@H]1[C@@H](OC(=O)c2ccco2)CCC[C@]12C(=O)N(Cc1ccccc1)c1ccccc12	·	·	·	-0.5
O=C(O)c1cccc(NC2=C(n3nnc4ccccc43)C(=O)c3ccccc3C2=O)c1	-14.3%	-0.2%	28.2µM*	-30.0
Cc1cc(C)c(C#N)c(N2CCCC2)n1	-0.2%	3.6%	-15.6%	4.7
CN(C)c1cccc(/C=C2\CC3(OC(=O)c4cccc(F)c4)CCCN2C3)c1 (stereo unspecified)	·	·	·	-5.7
CC(C)C[C@@H](NC(=O)[C@H](Cc1ccccc1)NC(=O)c1cnccn1)B(O)O	·	6.6%	·	·
C[C@H]1NCc2cc(-c3ccc4c(=O)c(C(=O)O)cn(C5CC5)c4c3OC(F)F)ccc21	·	12.6µM*	·	i
CCCCCCCCCCCCCCCCCCNC(=O)OC1CCN(C(=O)OC[C@H](COC(=O)N(Cc2cccc[n+]2CC)C(=O)c2ccccc2OC)OC)CC1	·	-15.3%	·	1.2
